Results filed as inconclusive are left out. Activity calls are given as the source filed them. The calls were made as follows, unless noted: active = hit-call score of the fitted dose curve at least 0.9, where 1 is the maximum; inconclusive = response in the unintended direction; inactive = score below 0.9.
Assays:
[1] = CCTE_Mundy_HCI_hNP1_Casp3_7: CCTE's Caspase-Glo 3/7 Assay in human neuroprogenitor cells for Apoptosis, Mundy Lab (AID 2284240; active = hit-call score of the fitted dose curve at least 0.9, where 1 is the maximum; inactive = score below 0.9)
How it was run: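 Apoptosis is scored by activated caspase-3/7 luminescence in WA09-derived neural progenitor cells, measured 26.5 h after chemical dosing. Values represent gain of signal relative to DMSO vehicle.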

[2] = CCTE_Mundy_HCI_hNP1_CellTiter: CCTE's Cell Titer-Glo 2 Assay in human neuroprogenitor cells for Viability, Mundy Lab (AID 2284241)
How it was run: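 Human neural progenitor cells (hNP1, WA09-derived) were plated on poly-L-ornithine/laminin and grown 40 to 44 hours at 37 °C, 5% CO2 before chemical addition. Twenty-four hours later, ATP was measured by CellTiter-Glo luminescence; loss of signal versus DMSO indicates reduced viability.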

[3] = IUF_NPC2c_oligodendrocyte_migration_120hr: Leibniz Research Institute for Environmental Medicine (IUF) 120-hour Neural Progenitor Cell Migration Assay for Oligodendrocyte Migration (NPC2c) (AID 2284297; active = hit-call score of the fitted dose curve at least 0.9, where 1 is the maximum; inactive = score below 0.9)
How it was run: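 Read-out is the mean distance of O4-positive oligodendrocytes from the sphere core edge at 120 h, normalized to radial glia migration and fitted in the gain direction against DMSO. Spheres of primary human neural progenitors differentiated on laminin under continuous compound exposure.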

[4] = IUF_NPC2a_radial_glia_migration_120hr: Leibniz Research Institute for Environmental Medicine (IUF) 120-hour Neural Progenitor Cell Migration Assay for Radial Glia Migration (NPC2a) (AID 2284298; active = hit-call score of the fitted dose curve at least 0.9, where 1 is the maximum; inactive = score below 0.9)
How it was run: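 Readout: distance in um from sphere core edge to migration-area edge, derived from Hoechst nuclei density with a threshold-defined polynomial boundary. Spheres: hNPC, GW 16-19, 0.3 mm, on PDL/laminin; exposure 5 days; DMSO is baseline.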

[5] = IUF_NPC2b_neuronal_migration_120hr: Leibniz Research Institute for Environmental Medicine (IUF) 120-hour Neural Progenitor Cell Migration Assay for Neuron Migration (NPC2b) (AID 2284300; active = hit-call score of the fitted dose curve at least 0.9, where 1 is the maximum; inactive = score below 0.9)
How it was run: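 Read-out is mean distance from sphere edge to each TUBB3-positive neuron at 120 h, expressed relative to radial glia migration distance and to DMSO baseline. Single 0.3 mm human NPC spheres differentiated on laminin under continuous compound exposure.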

[6] = IUF_NPC3_neuronal_differentiation_120hr: Leibniz Research Institute for Environmental Medicine (IUF) 120-hour Neuronal Differentiation Assay (NPC3) (AID 2284301; active = hit-call score of the fitted dose curve at least 0.9, where 1 is the maximum; inactive = score below 0.9)
How it was run: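 Value is percent TUBB3-positive neurons among Hoechst-stained nuclei in the migration area, scored by trained CNN after 120 h differentiation. Primary hNPC spheres on poly-D-lysine/laminin, N2 medium, continuous dosing from day 0, half-refeed day 3; DMSO reference.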

[7] = IUF_NPC4_neurite_length_120hr: Leibniz Research Institute for Environmental Medicine (IUF) 120-hour Neuronal Morphology Assay for Neurite Length (NPC4) (AID 2284302; active = hit-call score of the fitted dose curve at least 0.9, where 1 is the maximum; inactive = score below 0.9)
How it was run: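 Neurite length, the mean in um across TUBB3-stained neurons, is derived by skeletonization of high-content images after 120 h differentiation. Compound exposure, 7 concentrations plus solvent control, ran from plating of hNPC spheres on poly-D-lysine/laminin, with medium half-replaced on day 3.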

[8] = IUF_NPC5_oligodendrocyte_differentiation_120hr: Leibniz Research Institute for Environmental Medicine (IUF) 120-hour Oligodendrocyte Differentiation Assay (NPC5) (AID 2284304);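 also: primary human fetal neural progenitor spheres plated to migrate and differentiate; share of O4-positive cells among Hoechst nuclei found by CNN image analysis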
How it was run: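 Oligodendrocyte differentiation was scored after 120 h as the O4-positive share of Hoechst-stained nuclei across the neurosphere migration area, using a trained convolutional neural network on high-content fluorescence images. Human fetal neural progenitor spheres were dosed from day 0, normalised to DMSO.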

[9] = IUF_NPC4_neurite_area_120hr: Leibniz Research Institute for Environmental Medicine (IUF) 120-hour Neuronal Morphology Assay for Neurite Area (NPC4) (AID 2284305)
How it was run: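 Neurite area (pixels, nuclei excluded) of TUBB3-positive neurons from hNPC spheres differentiating 5 days under continuous exposure at 37 C, 5% CO2. High-content imaging; loss of signal versus DMSO control across 7 concentrations.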

[10] = IUF_NPC2-5_cytotoxicity_72hr: Cytotoxicity Assessment at 72 hours in the Leibniz Research Institute for Environmental Medicine (IUF) Neural Progenitor Cell Migration and Differentiation Assay for Cytotoxicity (NPC2-5) (AID 2284306);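 also: LDH release into supernatant measured by resorufin fluorescence marking membrane damage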
How it was run: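 Membrane-integrity cytotoxicity at 72 h, read as LDH-driven resorufin fluorescence in supernatant. hNPC spheres from fetal cortex differentiate on coated plates in N2 medium, 37C, 5% CO2; seven serial compound concentrations plus solvent control (DMSO ≤0.1%).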

[11] = IUF_NPC2-5_cytotoxicity_120hr: Cytotoxicity Assessment at 120 hours in the Leibniz Research Institute for Environmental Medicine (IUF) Neural Progenitor Cell Migration and Differentiation Assay (NPC2-5) (AID 2284307)
How it was run: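 Sphere plating starts differentiation and exposure together at day 0. Compound solution is half-replaced on day 3. At 120 h, medium supernatant is taken for an LDH membrane-integrity read based on resazurin reduction to resorufin fluorescence.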

[12] = IUF_NPC2-5_cell_number_120hr: Cell Number Assessment at 120 hours in the Leibniz Research Institute for Environmental Medicine (IUF) Neural Progenitor Cell Migration and Differentiation Assay (NPC2-5) (AID 2284308; active = hit-call score of the fitted dose curve at least 0.9, where 1 is the maximum; inactive = score below 0.9;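 also: count of Hoechst-stained nuclei in migration zone around plated human neural progenitor spheres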)
How it was run: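 hNPC spheres, one per well, PDL/laminin, N2 medium, 37C, 5% CO2. Dosing day 0 → half-medium change with fresh compound day 3 → fix 120 h. Readout: Hoechst+ nuclei count, migration area; 7 concentrations plus solvent control.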

[13] = IUF_NPC2-5_viability_120hr: Viability Assessment at 120 hours in the Leibniz Research Institute for Environmental Medicine (IUF) Neural Progenitor Cell Migration and Differentiation Assay (NPC2-5) (AID 2284312; active = hit-call score of the fitted dose curve at least 0.9, where 1 is the maximum; inactive = score below 0.9)
How it was run: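 Alamar blue resorufin fluorescence read after 5 days of differentiation, with compound present from day 0 and replenished at day 3. Primary hNPC spheres on laminin-coated plates, 37C; seven concentrations plus solvent control, fitted against DMSO.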

[14] = CCTE_Mundy_HCI_iCellGluta_NOG_NeuriteLength: CCTE's Neurite Outgrowth Assay in iCellGluta cells for Neurite Length, Mundy Lab (AID 2284318)
How it was run: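 Automated high-content imaging of betaIII-tubulin (Alexa Fluor-488) and Hoechst-stained cells gave neurite length, normalized to the DMSO baseline.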

[15] = IUF_NPC1_cytotoxicity_72hr: Cytotoxicity Assessment at 72 hours in the Leibniz Research Institute for Environmental Medicine (IUF) Neural Progenitor Cell Proliferation Assay (NPC1) (AID 2284332);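 also: rising LDH signal means more cytotoxicity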
How it was run: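 Cytotoxicity by LDH membrane-integrity assay on medium supernatants, fluorescence via resazurin reduction, after 3-day single exposure of primary hNPC spheres at 37C, pH 7.2-7.6 with growth factors. Fitted upward against baseline.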

[16] = CCTE_Mundy_HCI_iCellGluta_NOG_NeuronCount: CCTE's Neurite Outgrowth Assay in iCellGluta cells for Neuron Count, Mundy Lab (AID 2284340);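 also: cells fixed about 48 h after compound addition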
How it was run: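 Neuron count read by automated high-content imaging of Hoechst 33342 and betaIII-tubulin/Alexa Fluor-488 labelling in human iPSC glutamatergic neurons. Activity fitted relative to DMSO.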

[17] = CCTE_Mundy_HCI_iCellGluta_NOG_NeuriteCount: CCTE's Neurite Outgrowth Assay in iCellGluta cells for Neurite Count, Mundy Lab (AID 2284342);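 also: chemical exposure about 48 hours starting 2 hours after plating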

Measured: outcome

O=C1CC2(CCCC2)CC(=O)N1CCCCN1CCN(c2ncccn2)CC1
inactive: all assays above
